± gives the standard deviation of the averaged measurements.
Tests used:
Assay in all cases: promoter activity interaction Z-score (Lux/OD deviation from empty-vector control); higher = stronger promoter induction by the compound
[1] = tested on: E. coli BW25113 acrABp lux reporter
Summary of the method: (§1)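 E. coli BW25113 (wild type or marA, soxS or rob deletion) carrying low-copy luxCDABE promoter reporters grew in 40 µl LB Lennox in 384-well plates at 37°C. Each compound was tested at four 1:2 dilutions in biological duplicates. OD600 and luminescence were read every 30 min for 12 h. Areas were taken over 0–8 h (wild type) or 1–9 h (mutants), and wells below 10% of median growth area were removed. The score is the Z-transformed residual of growth-normalised luminescence fitted against the empty-vector control.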

[2] = tested on: E. coli BW25113 micFp lux reporter
Summary of the method: as §1

[3] = tested on: E. coli BW25113 ompFp lux reporter
Summary of the method: as §1

[4] = tested on: E. coli BW25113 robp lux reporter
Summary of the method: as §1

[5] = tested on: E. coli BW25113 soxSp lux reporter
Summary of the method: as §1

[6] = tested on: E. coli BW25113 tolCp lux reporter
Summary of the method: as §1

[7] = 0.45 µg/ml, genetic background: wild type
[8] = 0.45 µg/ml, genetic background: ΔmarA
[9] = 0.45 µg/ml, genetic background: Δrob
[10] = 0.45 µg/ml, genetic background: ΔsoxS
[11] = 0.89 µg/ml, genetic background: wild type
[12] = 0.89 µg/ml, genetic background: ΔmarA
[13] = 0.89 µg/ml, genetic background: Δrob
[14] = 0.89 µg/ml, genetic background: ΔsoxS
[15] = 1.8 µg/ml, genetic background: wild type
[16] = 1.8 µg/ml, genetic background: ΔmarA
[17] = 1.8 µg/ml, genetic background: Δrob
[18] = 1.8 µg/ml, genetic background: ΔsoxS
[19] = 3.6 µg/ml, genetic background: wild type
[20] = 3.6 µg/ml, genetic background: ΔmarA
[21] = 3.6 µg/ml, genetic background: ΔsoxS
[22] = 3.6 µg/ml, genetic background: Δrob

O=C1CN(/N=C/c2ccc([N+](=O)[O-])o2)C(=O)N1 [Nitrofurantoin]
promoter activity interaction Z-score [1, 7]: 0.0114 ± 0.17 | promoter activity interaction Z-score [1, 8]: 0.119 ± 1.2 | promoter activity interaction Z-score [1, 9]: 0.336 ± 0.34 | promoter activity interaction Z-score [1, 10]: 0.0185 ± 0.49 | promoter activity interaction Z-score [1, 11]: -0.124 ± 0.043 | promoter activity interaction Z-score [1, 12]: 0.483 ± 1.2 | promoter activity interaction Z-score [1, 13]: 0.267 ± 0.28 | promoter activity interaction Z-score [1, 14]: -0.258 ± 0.11 | promoter activity interaction Z-score [1, 15]: 0.24 ± 0.28 | promoter activity interaction Z-score [1, 16]: -0.0961 ± 0.62 | promoter activity interaction Z-score [1, 17]: 0.562 ± 0.54 | promoter activity interaction Z-score [1, 18]: 0.221 ± 0.13 | promoter activity interaction Z-score [1, 19]: 5.63 ± 1.8 | promoter activity interaction Z-score [1, 20]: 1.31 ± 1.1 | promoter activity interaction Z-score [1, 21]: 1.31 | promoter activity interaction Z-score [2, 7]: -0.201 ± 0.35 | promoter activity interaction Z-score [2, 8]: -0.0627 ± 0.036 | promoter activity interaction Z-score [2, 9]: -0.0214 ± 0.074 | promoter activity interaction Z-score [2, 10]: 0.0613 ± 0.061 | promoter activity interaction Z-score [2, 11]: -0.0281 ± 0.071 | promoter activity interaction Z-score [2, 12]: 0.0181 ± 0.016 | promoter activity interaction Z-score [2, 13]: 0.0629 ± 0.06 | promoter activity interaction Z-score [2, 14]: -0.168 ± 0.14 | promoter activity interaction Z-score [2, 15]: -0.0112 ± 0.03 | promoter activity interaction Z-score [2, 16]: -0.163 ± 0.13 | promoter activity interaction Z-score [2, 17]: 0.113 ± 0.19 | promoter activity interaction Z-score [2, 18]: 0.261 ± 0.17 | promoter activity interaction Z-score [2, 19]: -0.0667 ± 0.48 | promoter activity interaction Z-score [2, 20]: -0.232 ± 0.11 | promoter activity interaction Z-score [2, 22]: 1.15 ± 0.47 | promoter activity interaction Z-score [2, 21]: 0.96 | promoter activity interaction Z-score [3, 7]: -0.15 ± 0.13 | promoter activity interaction Z-score [3, 8]: -0.453 ± 0.32 | promoter activity interaction Z-score [3, 9]: -0.0497 ± 0.041 | promoter activity interaction Z-score [3, 10]: 0.0722 ± 0.049 | promoter activity interaction Z-score [3, 11]: -0.0847 ± 0.24 | promoter activity interaction Z-score [3, 12]: -0.089 ± 0.056 | promoter activity interaction Z-score [3, 13]: -0.35 ± 0.18 | promoter activity interaction Z-score [3, 14]: -0.556 ± 0.079 | promoter activity interaction Z-score [3, 15]: -0.226 ± 0.099 | promoter activity interaction Z-score [3, 16]: -0.21 ± 0.076 | promoter activity interaction Z-score [3, 17]: 0.603 ± 0.17 | promoter activity interaction Z-score [3, 18]: 0.0583 ± 0.32 | promoter activity interaction Z-score [3, 19]: -2.5 | promoter activity interaction Z-score [3, 20]: 1.3 ± 0.68 | promoter activity interaction Z-score [3, 22]: 3.89 | promoter activity interaction Z-score [3, 21]: -0.534 | promoter activity interaction Z-score [4, 7]: 0.114 ± 0.034 | promoter activity interaction Z-score [4, 8]: 0.455 ± 0.074 | promoter activity interaction Z-score [4, 9]: 0.575 ± 0.24 | promoter activity interaction Z-score [4, 10]: 0.737 ± 0.98 | promoter activity interaction Z-score [4, 11]: 0.053 ± 0.093 | promoter activity interaction Z-score [4, 12]: 1.12 ± 0.13 | promoter activity interaction Z-score [4, 13]: -0.308 ± 0.14 | promoter activity interaction Z-score [4, 14]: 0.326 ± 0.87 | promoter activity interaction Z-score [4, 15]: -0.109 ± 0.28 | promoter activity interaction Z-score [4, 16]: -0.423 ± 0.23 | promoter activity interaction Z-score [4, 17]: -0.197 ± 0.6 | promoter activity interaction Z-score [4, 18]: 0.0845 ± 0.42 | promoter activity interaction Z-score [4, 19]: -0.125 ± 0.22 | promoter activity interaction Z-score [4, 20]: -0.424 ± 0.58 | promoter activity interaction Z-score [4, 21]: 0.453 ± 1.5 | promoter activity interaction Z-score [5, 7]: 0.0106 ± 0.12 | promoter activity interaction Z-score [5, 8]: -0.137 ± 0.086 | promoter activity interaction Z-score [5, 9]: -0.0668 ± 0.14 | promoter activity interaction Z-score [5, 10]: 0.0402 ± 0.15 | promoter activity interaction Z-score [5, 11]: 0.102 ± 0.0085 | promoter activity interaction Z-score [5, 12]: 0.0915 ± 0.093 | promoter activity interaction Z-score [5, 13]: 0.0454 ± 0.22 | promoter activity interaction Z-score [5, 14]: 0.0812 ± 0.0067 | promoter activity interaction Z-score [5, 15]: 0.0189 ± 0.12 | promoter activity interaction Z-score [5, 16]: -0.113 ± 0.12 | promoter activity interaction Z-score [5, 17]: -0.00251 ± 0.13 | promoter activity interaction Z-score [5, 18]: 0.294 ± 0.093 | promoter activity interaction Z-score [5, 19]: 0.367 ± 0.26 | promoter activity interaction Z-score [5, 20]: 0.0789 ± 0.17 | promoter activity interaction Z-score [5, 22]: -0.00598 ± 0.3 | promoter activity interaction Z-score [5, 21]: 0.987 ± 0.11 | promoter activity interaction Z-score [6, 7]: -0.752 ± 0.08 | promoter activity interaction Z-score [6, 8]: -0.242 ± 1.3 | promoter activity interaction Z-score [6, 9]: -0.5 ± 0.78 | promoter activity interaction Z-score [6, 10]: -0.5485 ± 0.0052 | promoter activity interaction Z-score [6, 11]: 0.445 ± 0.35 | promoter activity interaction Z-score [6, 12]: 0.287 ± 1.1 | promoter activity interaction Z-score [6, 13]: -0.164 ± 0.15 | promoter activity interaction Z-score [6, 14]: -0.317 ± 0.33 | promoter activity interaction Z-score [6, 15]: -0.711 ± 0.13 | promoter activity interaction Z-score [6, 16]: -0.75 ± 0.79 | promoter activity interaction Z-score [6, 17]: 0.238 ± 0.13 | promoter activity interaction Z-score [6, 18]: 0.385 ± 1.6 | promoter activity interaction Z-score [6, 19]: 1.24 ± 0.17 | promoter activity interaction Z-score [6, 20]: -1.22 ± 0.056 | promoter activity interaction Z-score [6, 22]: 0.356 ± 0.69 | promoter activity interaction Z-score [6, 21]: 0.0431 ± 0.49

From the supplement of paper PMC12282887
